Screening results deposited in PubChem BioAssay by The Scripps Research Institute Molecular Screening Center.
ADAM17 inh: ADAM17 inhibitors, primary screen, biochemical, QFRET; Disintegrin and metalloproteinase domain-containing protein 17 (Homo sapiens), P78536; recombinant ADAM17, EDANS/DABCYL FRET peptide cleavage; inhibition, % at 6.95 µM; 370,000 tested, 0.83% active; AID 720648, 2013;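 active = inhibition above the mean of compounds lying between control limits plus 3 SD, set per campaign, cut at about 8.5% in these data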;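 note: 0% = DMSO-only wells as the low control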
ADAM10 inh: human ADAM10 inhibitors, primary screen, biochemical, QFRET, HTS; Disintegrin and metalloproteinase domain-containing protein 10 (Homo sapiens), O14672; recombinant ADAM10, EDANS/DABCYL FRET peptide cleavage, 3 h; inhibition, % at 7 µM; 370,000 tested, 0.62% active; AID 720582, 2013;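 active = inhibition above a per-campaign cutoff equal to the mean of compounds falling between control-based bounds plus 3 SD, cut at about 20% in these data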;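 note: 0% = DMSO wells while the 100% control is not disclosed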
PLC-gamma1 inh: PLC-gamma1 enzyme inhibitors, primary screen, biochemical, fluorescence, purified enzyme; 370,000 tested, 0.84% active; AID 720700, 2013; fluorogenic substrate; 1-phosphatidylinositol 4,5-bisphosphate phosphodiesterase gamma-1 (Homo sapiens), P19174; inhibition, % at 12.2 µM; in the data active = inhibition above about 9.5%
Target sequence (P19174 whole entry, looked up): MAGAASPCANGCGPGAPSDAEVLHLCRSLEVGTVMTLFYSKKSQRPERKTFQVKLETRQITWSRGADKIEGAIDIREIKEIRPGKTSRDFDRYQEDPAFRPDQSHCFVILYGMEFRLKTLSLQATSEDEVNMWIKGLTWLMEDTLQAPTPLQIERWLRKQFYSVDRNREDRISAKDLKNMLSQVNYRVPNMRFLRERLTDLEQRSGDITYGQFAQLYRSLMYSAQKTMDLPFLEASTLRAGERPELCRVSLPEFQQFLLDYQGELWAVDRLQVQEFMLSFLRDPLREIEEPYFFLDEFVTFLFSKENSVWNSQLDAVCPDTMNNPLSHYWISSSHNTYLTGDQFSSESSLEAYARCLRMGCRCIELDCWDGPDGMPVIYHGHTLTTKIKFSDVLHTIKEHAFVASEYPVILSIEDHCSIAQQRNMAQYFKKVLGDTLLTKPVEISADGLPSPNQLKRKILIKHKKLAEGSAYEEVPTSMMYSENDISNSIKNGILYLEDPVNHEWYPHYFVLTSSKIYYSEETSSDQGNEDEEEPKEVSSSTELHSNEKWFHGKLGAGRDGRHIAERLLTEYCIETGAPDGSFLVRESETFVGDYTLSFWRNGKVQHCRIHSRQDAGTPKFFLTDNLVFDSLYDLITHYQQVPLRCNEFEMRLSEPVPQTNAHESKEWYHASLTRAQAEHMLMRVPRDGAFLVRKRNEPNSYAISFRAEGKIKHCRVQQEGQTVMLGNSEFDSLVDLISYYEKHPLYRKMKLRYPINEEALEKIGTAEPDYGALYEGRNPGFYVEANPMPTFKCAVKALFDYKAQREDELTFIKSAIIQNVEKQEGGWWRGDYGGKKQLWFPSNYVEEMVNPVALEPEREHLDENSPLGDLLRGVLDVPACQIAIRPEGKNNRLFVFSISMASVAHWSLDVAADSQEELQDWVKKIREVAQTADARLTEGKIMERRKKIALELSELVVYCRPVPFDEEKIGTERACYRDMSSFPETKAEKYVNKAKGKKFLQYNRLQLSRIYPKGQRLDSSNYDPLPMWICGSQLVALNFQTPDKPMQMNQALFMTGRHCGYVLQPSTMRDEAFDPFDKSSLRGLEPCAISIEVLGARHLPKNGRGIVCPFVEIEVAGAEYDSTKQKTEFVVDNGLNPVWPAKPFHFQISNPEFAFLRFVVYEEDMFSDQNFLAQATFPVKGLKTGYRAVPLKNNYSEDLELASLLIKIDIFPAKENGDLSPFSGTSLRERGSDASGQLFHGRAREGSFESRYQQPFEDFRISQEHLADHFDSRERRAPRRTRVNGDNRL
HGIII-sPLA2 inh: human group III sPLA2 inhibitors, primary screen, biochemical, QFRET, BODIPY PC-A2 liposome substrate | QFRET BODIPY PC-A2 liposome hydrolysis, fluorescence | inhibition, % at 12.2 µM | 370,000 tested, 0.56% active | Group 3 secretory phospholipase A2 (Homo sapiens), Q9NZ20 | AID 743126, 2013;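 active = inhibition above mean plus 3 SD of compounds lying within the high and low control bounds, cut at about 19% in these data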;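 note: 0% = median of test compound wells and 100% = no enzyme DMSO wells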
KLK7 zymogen act: proKLK7 zymogen activators, primary screen, biochemical, fluorescence intensity; activation, % at 7 µM; 370,000 tested, 0.9% active; AID 652039, 2013; purified proKLK7, EDANS-DABCYL substrate fluorescence; 100% is mature enzyme control, 0% vehicle;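 active = activation above the mean of all tested compounds plus 3 SD, computed per campaign excluding outliers beyond control limits, cut at about 13% in these data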
PLC-beta3 inh: human PLC-beta3 inhibitors, primary screen, biochemical, fluorescence; 1-phosphatidylinositol 4,5-bisphosphate phosphodiesterase beta-3 (Homo sapiens), Q01970; AID 720704, 2013; 370,000 tested, 0.18% active; Purified PLC-beta3, fluorogenic substrate; inhibition, % at 12.2 µM;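 note: 0% = median of compound wells on plate and 100% = full blocker control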
ADAM10 ctr: ADAM10 inhibitors, counter-screen for ADAM17 exosite inhibitor project, biochemical, FRET, human ADAM10; shares compounds with ADAM17 inh; recombinant ADAM10, EDANS/DABCYL FRET peptide cleavage, 3 h; inhibition, % at 6.95 µM; 2,900 tested, 47% active; AID 743256, 2014;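 active = mean inhibition over the triplicate runs exceeds the activity threshold set in the earlier primary screen, cut at about 20% in these data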;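 note: 0% = DMSO wells and 100% = marimastat wells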
ADAM17 confirm: ADAM17 inhibitors, hit retest, confirmation, biochemical, QFRET peptide cleavage. shares compounds with ADAM17 inh. recombinant ADAM17, EDANS/DABCYL QFRET peptide cleavage. inhibition, % at 6.95 µM. 2,900 tested, 65% active;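 active = mean inhibition across replicates above the hit cutoff set in the primary screen, cut at about 8.5% in these data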;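 note: 0% = DMSO wells and 100% = marimastat wells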
PLCg1 ctr: PLC-gamma1 enzyme inhibitors, counter-screen for PLC-beta3 inhibitor project, biochemical, fluorescence; purified PLC-gamma1, fluorogenic substrate; 3,300 tested, 3.1% active; shares compounds with PLC-gamma1 inh; inhibition, % at 12.3 µM; in the data active = inhibition above about 9.5%
PLCbeta3 conf: PLC-beta3 inhibitor confirmation, biochemical, fluorescence, purified enzyme | shares compounds with PLC-gamma1 inh | fluorogenic substrate fluorescence | inhibition, % at 12.3 µM | 3,300 tested, 1% active | AID 743261, 2014
Active calls of the source: *; i = inactive; . = not tested or not shown. Rows were chosen to be rich in hits. Some 3.4% of all compounds tested hit in one or more screens of this group. Cut-off read from the data, not from the text of the source, unless noted: active = inhibition above about 11%; inactive = the rest.

SMILES	ADAM17 inh	ADAM10 inh	PLC-gamma1 inh	HGIII-sPLA2 inh	KLK7 zymogen act	PLC-beta3 inh	ADAM10 ctr	ADAM17 confirm	PLCg1 ctr	PLCbeta3 conf
Clc1ccc([C@H]2CC3CCC2N3)cn1 (some centres not stated)	0	-20	0	13	0	-5	.	.	.	.
COC(=O)C1=C(c2ccc(OC(F)(F)F)cc2)C[C@@H]2CC[C@H]1N2C(=O)NCc1cc(C)oc1C(F)(F)F	11*	19	-1	9	0	3	29*	15*	.	.
O=C(COc1ccccc1)N1CCN(CC2CC3C=CC2C3)CC1 (configuration not stated)	-1	-3	16*	6	0	1	.	.	-5	0
CN1CCN(c2ccc([N+](=O)[O-])c3cccnc23)CC1	-5	5	-1	-3	0	2	.	.	.	.
CCCC1(CCO)C(=O)NC(=S)NC1=O	-1	-8	6	-1	-1	7	.	.	.	.
C[C@]12CCC(=O)C=C1CC[C@@H]1C2CC[C@]2(C)C(=O)CCC12 (some centres not stated)	9.9*	-3	14*	5	1	4	2	2	-4	-5
CS(=O)(=O)c1ccc(C2=C(CNC(=O)c3nccs3)[C@H]3CC[C@@H](C2)N3CCOc2ccccc2)cc1	0	4	-1	-4	0	2	.	.	.	.
O=c1c2ccccc2nc(-c2ccoc2)n1-c1ccccc1Cl	-2	4	3	1	0	2	.	.	.	.
O=c1[nH]c(=O)n(Cc2ccco2)c(O)c1C=NCc1ccc2c(c1)OCO2	9.3*	-51	9.7*	2	0	5	10	4	-4	-3
COc1ccc(C(=O)OC2C[C@H]3CC[C@@H](C2)N3O)cc1OC (some centres not stated)	-7	2	-4	-3	0	-6	.	.	.	.
COc1ccc(-n2c(/C=C/c3ccc(O)c(OC)c3)nc3ccccc3c2=O)cc1	-8	-28	i	-26	-1	i	.	.	.	.
O=C(c1cccs1)C1CN2CCC1CC2 (configuration not stated)	4	1	10*	-2	0	3	.	.	-4	-1
S=C(NCCc1ccccc1)N1Cc2ccc(Br)cc2-n2nncc2C1	11*	17	2	-6	1	-1	25*	14*	.	.
CN(C)CC1CSCCC1(O)c1ccccc1Cl (configuration not stated)	6	10	9.9*	11	0	8	.	.	-4	-1
O=C(Cn1cnc2sc3c(c2c1=O)CCCC3)NCCC(=O)N1CCC2(CC1)OCCO2	-4	2	9.7*	3	0	0	.	.	-10	-4
Oc1ccc(Cl)cc1Cc1ccccc1	8.7*	0	5	-8	0	-9	18	7	.	.
CC12CC[C@H]3[C@@H](CCC4(O)C[C@H](O)CCC34/C=N/NC(=O)c3ccccc3O)C1(O)CCC2C1=CC(=O)OC1 (some centres not stated)	-17	-45	-4	-1	0	-20	.	.	.	.
OC(CN1CCC(c2c[nH]c3ccccc23)CC1)C(F)(F)F (configuration not stated)	-5	3	0	-30	0	-3	.	.	.	.
COC(=O)C1=C(c2cc3ccccc3o2)C[C@@H]2CC[C@H]1N2C(=O)NCCO	-1	3	2	2	0	0	.	.	.	.
CCC(=O)N1CCN(CCN=Cc2c(O)n(C)c(=O)n(C)c2=O)CC1	-3	-2	-3	3	-1	-1	.	.	.	.
C[C@@H]1CN([C@@H](C)CO)C(=O)CCCn2nncc2CO[C@H]1CN(C)C(=O)Oc1ccc2ccccc2c1	-5	-4	-1	3	0	-1	.	.	.	.
CC1CN(c2ccccn2)C(C)CN1C(=O)C(O)(c1ccccc1)c1ccccc1 (configuration not stated)	-8	-30	4	-2	0	0	.	.	.	.
Cc1ccc(OCCOc2cccc(C=C3C(=O)NC(=O)NC3=O)c2)cc1	9.2*	10	11*	14	0	-3	-2	-1	-6	-2
CCOc1c(Cl)cc(CNCCc2c[nH]c3ccccc23)cc1OC	5	10	2	-8	1	-10	.	.	.	.
O=C1NCN(c2ccccc2)C12CCN(C(c1ccccc1OC(F)(F)F)c1nnnn1C1CCCC1)CC2 (configuration not stated)	5	2	11*	-1	0	6	.	.	-2	-5
SMILES	ADAM17 inh	ADAM10 inh	PLC-gamma1 inh	HGIII-sPLA2 inh	KLK7 zymogen act	PLC-beta3 inh	ADAM10 ctr	ADAM17 confirm	PLCg1 ctr	PLCbeta3 conf
COc1ccccc1OCCCn1cc(C(C)=O)c2ccccc21	10*	5	13*	4	0	-3	-3	4	-4	-8
CN1C(=O)N(C)C(=O)C2(Cc3cc([N+](=O)[O-])ccc3N(C)C2c2ccccc2)C1=O (configuration not stated)	0	8	7	6	0	2	.	.	.	.
COC(=O)C1=C(c2ccc(OC(F)(F)F)cc2)C[C@@H]2CC[C@H]1N2C(=O)NCc1cccc2ccccc12	8.7*	30*	-2	-10	0	-3	21*	10*	.	.
COC(=O)C12OCC34C(CC5C(C)=C(O)C(=O)CC5(C)C3C(O)C1O)OC(=O)C(OC(=O)/C=C(\C)C(C)C)C24 (configuration not stated)	5	8	13*	-9	0	8	.	.	-6	-2
Cc1ccc(C(C)C)c(OCC#CCN2CCCC2)c1	0	9	4	-5	0	7	.	.	.	.
O=C1NCN(c2ccccc2)C12CCN(C(CCc1ccccc1)c1nnnn1C1CCCC1)CC2 (configuration not stated)	8.8*	8	11*	0	0	8	9	9.4*	-2	0
